Molecules are shown by their SMILES. About 83,000 compounds went through this panel and 20% of them were active in at least one assay; those are over-represented in the sample as a whole.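 A percent growth of 40 corresponds to 60% growth inhibition; 0 means no net growth; -100 means all cells died. Active threshold: below 10.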 Values without a mark were called inactive. Activity calls are given as the source filed them.

Among the test systems are HCT-15 colon; HT29 colon; SNB-75 CNS; SNB-19 CNS; U251 CNS; PC-3 prostate; SK-MEL-5 melanoma; UACC-62 melanoma; LOX IMVI melanoma; SK-MEL-28 melanoma; SK-MEL-2 melanoma; EKVX NSCLC; SN12C renal; UO-31 renal; TK-10 renal; ACHN renal; CAKI-1 renal; A498 renal; CCRF-CEM leukemia; MOLT-4 leukemia.
Holding throughout (assay): NCI-60 one-dose screen, 48 h (100 = growth as untreated, 0 = no growth, -100 = all killed)
Details in all cases: 10 µM unless noted

Regarding `O=C(CSc1nc2ccc([N+](=O)[O-])cc2[nH]1)Nc1ccc(F)cc1`, the growth in the assay with HCT-15 colon is 64.9%; in the assay on HT29 colon, 71.6%; with SNB-75 CNS, 51.1%; with SNB-19 CNS, 69.2%; in the assay on U251 CNS, 45.7%; in the assay with PC-3 prostate it was 54.9%. The growth in the assay on SK-MEL-5 melanoma is 32.5%; with UACC-62 melanoma, 25.1%; with LOX IMVI melanoma it was 64.8%; in the assay with SK-MEL-28 melanoma, 61.8%; with SK-MEL-2 melanoma, 63.6%; in the assay with EKVX NSCLC, 56.5%. Moreover, the growth in the assay on SN12C renal was 55.6%; in the assay with UO-31 renal it was 38.2%; in the assay on TK-10 renal, 77.1%; in the assay on ACHN renal, 68.5%; in the assay on CAKI-1 renal it was 45.5%; in the assay on A498 renal, 29.5%. The growth was 53.3% in the assay with CCRF-CEM leukemia and 54.2% in the assay with MOLT-4 leukemia.

For the molecule `Clc1ccc(CNc2c3ccccc3nc3ccccc23)cc1`, the growth in the assay on HCT-15 colon is 23.3%; with HT29 colon, 15%; with SNB-75 CNS, 68.4%; in the assay with SNB-19 CNS, 43.1%; with U251 CNS, 46.2%; with PC-3 prostate, 38.7%. Moreover, the growth in the assay on SK-MEL-5 melanoma was 61.2%; in the assay on UACC-62 melanoma, 70.7%; in the assay on LOX IMVI melanoma, 23%; in the assay on SK-MEL-28 melanoma, 80.3%; in the assay on SK-MEL-2 melanoma, 72.4%; in the assay with EKVX NSCLC, 62.6%. In addition, the growth in the assay with SN12C renal was 39.1%; with UO-31 renal it was 27%; in the assay on TK-10 renal, 49.7%; in the assay on ACHN renal, 22.8%; in the assay on CAKI-1 renal, 41.4%; with A498 renal, 20.8%. Also, the growth was 30.2% in the assay on CCRF-CEM leukemia and 4.63% (active) with MOLT-4 leukemia.

Regarding `C=CC(=O)NCc1ccc(Nc2nccc(-c3ccc(N4CCCC4)c(C#N)c3)n2)cc1`, the growth is 19.7% in the assay on HCT-15 colon; 7.08% (active) in the assay with HT29 colon; 20.3% with SNB-75 CNS; 58.6% in the assay with SNB-19 CNS; 38.1% in the assay on U251 CNS; 32.4% with PC-3 prostate. Further, the growth with SK-MEL-5 melanoma is 35.7%; in the assay with UACC-62 melanoma, 33.8%; in the assay with LOX IMVI melanoma, 47.2%; with SK-MEL-28 melanoma, 45.5%; with SK-MEL-2 melanoma, 35.8%; in the assay with EKVX NSCLC, 62.8%. Further, the growth was 41.3% in the assay with SN12C renal; 17.5% in the assay with UO-31 renal; 37.3% in the assay on TK-10 renal; 20.4% in the assay on ACHN renal; -1.86% (active) in the assay with CAKI-1 renal; 54% with A498 renal. Moreover, the figures for the growth in the assay with CCRF-CEM leukemia and with MOLT-4 leukemia were 49.1% and 20%, respectively.

Turning to `COc1cc(-c2nc3cc(Cl)c(Cl)cc3[nH]2)ccc1OCC(=O)N=Nc1c(O)[nH]c2ccc([N+](=O)[O-])cc12`, the growth in the assay with HCT-15 colon was 103%; with HT29 colon, 110%; with SNB-75 CNS, 92.7%; in the assay on SNB-19 CNS, 43.9%; in the assay on U251 CNS it was 22%; in the assay with PC-3 prostate, 56.5%. Besides, the growth in the assay with SK-MEL-5 melanoma was 85.1%; in the assay with UACC-62 melanoma, 95.2%; in the assay on LOX IMVI melanoma, 78.7%; with SK-MEL-28 melanoma, 82%; with SK-MEL-2 melanoma, 102%; in the assay with EKVX NSCLC, 96.2%. The growth in the assay on SN12C renal was 81.2%; in the assay on UO-31 renal, 91.1%; in the assay on TK-10 renal, 124%; in the assay with ACHN renal it was 104%; in the assay on CAKI-1 renal it was 97.2%; with A498 renal, 109%. The growth with CCRF-CEM leukemia is 21.6%; in the assay on MOLT-4 leukemia it was 74.2%.

For the molecule `O=C(Nn1c2c(sc1=NCc1ccccc1)C(=O)c1ccccc1C2=O)c1cc2ccc1CCc1ccc(cc1)CC2`, the growth was 55.3% in the assay with HCT-15 colon; 99.6% in the assay on HT29 colon; 33.9% with SNB-75 CNS; 74.1% in the assay on SNB-19 CNS; 70.7% in the assay with U251 CNS; 57.8% in the assay with PC-3 prostate. The growth was 51.3% with SK-MEL-5 melanoma; 66.4% in the assay with UACC-62 melanoma; 35.7% in the assay on LOX IMVI melanoma; 91.4% in the assay with SK-MEL-28 melanoma; 77.3% with SK-MEL-2 melanoma; 88.4% in the assay on EKVX NSCLC. Also, the growth in the assay with SN12C renal is 61.8%; with UO-31 renal, 38.2%; with TK-10 renal it was 124%; in the assay on ACHN renal it was 42%; with CAKI-1 renal, 43.4%; with A498 renal, 86.7%. Moreover, the growth with CCRF-CEM leukemia is 40.8%; in the assay on MOLT-4 leukemia it was 21%.

Consider `Cc1nc2sc(C(=O)Nc3cccc(Cl)c3C)c(N)c2cc1C(=O)c1ccccc1`, for which the growth in the assay on HCT-15 colon is 9.29% (active); in the assay on HT29 colon, 3.07% (active); with SNB-75 CNS it was 7.46% (active); with SNB-19 CNS, 12.7%; in the assay with U251 CNS it was 15.6%; with PC-3 prostate, 6.12% (active). Moreover, the growth was 9.08% (active) in the assay with SK-MEL-5 melanoma; 17% in the assay with UACC-62 melanoma; 35.8% with LOX IMVI melanoma; 42.7% in the assay on SK-MEL-28 melanoma; 49.7% with SK-MEL-2 melanoma; 40.5% with EKVX NSCLC. The growth with SN12C renal is 29.3%; with UO-31 renal, 38.8%; with TK-10 renal it was 47.1%; with ACHN renal, 33.7%; in the assay on CAKI-1 renal it was 33.1%; in the assay with A498 renal it was -7.4% (active). Besides, the growth is 8.23% (active) in the assay with CCRF-CEM leukemia and 16.4% with MOLT-4 leukemia.

Take `COc1ccc(-c2csc(N(C(=O)N3CCN(c4cc5c(cc4F)c(=O)c(C(=O)O)cn5C4CC4)CC3)c3ccccc3)n2)cc1`: the growth is 9.72% (active) in the assay with HCT-15 colon; 3.36% (active) with HT29 colon; 22.5% in the assay with SNB-75 CNS; 20.8% in the assay on SNB-19 CNS; 19.1% in the assay on U251 CNS; 9.97% (active) in the assay with PC-3 prostate. Also, the growth with SK-MEL-5 melanoma was -21.6% (active); with UACC-62 melanoma, 13%; with LOX IMVI melanoma it was 2.06% (active); with SK-MEL-28 melanoma it was 36.3%; in the assay with SK-MEL-2 melanoma, 0.424% (active); in the assay with EKVX NSCLC, 15.8%. Besides, the growth is 6.41% (active) in the assay with SN12C renal; 4.2% (active) with UO-31 renal; 32.1% with TK-10 renal; -62.5% (active) in the assay with ACHN renal; 6% (active) in the assay with CAKI-1 renal; 3.67% (active) in the assay on A498 renal. Also, the values for the growth in the assay on CCRF-CEM leukemia and in the assay on MOLT-4 leukemia were 24.9% and 16%, respectively.

`O=C1c2ccc3c4ccc5c6c(ccc(c7ccc(c2c37)C(=O)N1CCC[P+](c1ccccc1)(c1ccccc1)c1ccccc1)c64)C(=O)N(CCC[P+](c1ccccc1)(c1ccccc1)c1ccccc1)C5=O`: the growth in the assay on HCT-15 colon was 67.9%; in the assay on HT29 colon it was 26.4%; with SNB-75 CNS, 131%; in the assay on SNB-19 CNS, 42.4%; in the assay with U251 CNS it was 22.3%; in the assay on PC-3 prostate, 56.1%. In addition, the growth was 18.5% with SK-MEL-5 melanoma; 54.5% in the assay with UACC-62 melanoma; 17% with LOX IMVI melanoma; 15.2% in the assay with SK-MEL-28 melanoma; 98.7% with SK-MEL-2 melanoma; 45.6% in the assay on EKVX NSCLC. In addition, the growth with SN12C renal was 70.5%; in the assay on UO-31 renal, 80.7%; in the assay with TK-10 renal, 141%; in the assay with ACHN renal, 104%; in the assay with CAKI-1 renal, 0.659% (active); in the assay on A498 renal, 78.1%. Also, the results for the growth in the assay on CCRF-CEM leukemia and in the assay with MOLT-4 leukemia were 45.9% and 46.1%, respectively.
